# Assays:
# [1] = molecular target: T1, Inhibitor of nuclear factor kappa-B kinase subunit epsilon (Homo sapiens) (UniProt Q14164); settings: at 1 µM;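 also: reported values are averaged percent inhibition figures against human IKKε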
# T1 sequence (whole entry): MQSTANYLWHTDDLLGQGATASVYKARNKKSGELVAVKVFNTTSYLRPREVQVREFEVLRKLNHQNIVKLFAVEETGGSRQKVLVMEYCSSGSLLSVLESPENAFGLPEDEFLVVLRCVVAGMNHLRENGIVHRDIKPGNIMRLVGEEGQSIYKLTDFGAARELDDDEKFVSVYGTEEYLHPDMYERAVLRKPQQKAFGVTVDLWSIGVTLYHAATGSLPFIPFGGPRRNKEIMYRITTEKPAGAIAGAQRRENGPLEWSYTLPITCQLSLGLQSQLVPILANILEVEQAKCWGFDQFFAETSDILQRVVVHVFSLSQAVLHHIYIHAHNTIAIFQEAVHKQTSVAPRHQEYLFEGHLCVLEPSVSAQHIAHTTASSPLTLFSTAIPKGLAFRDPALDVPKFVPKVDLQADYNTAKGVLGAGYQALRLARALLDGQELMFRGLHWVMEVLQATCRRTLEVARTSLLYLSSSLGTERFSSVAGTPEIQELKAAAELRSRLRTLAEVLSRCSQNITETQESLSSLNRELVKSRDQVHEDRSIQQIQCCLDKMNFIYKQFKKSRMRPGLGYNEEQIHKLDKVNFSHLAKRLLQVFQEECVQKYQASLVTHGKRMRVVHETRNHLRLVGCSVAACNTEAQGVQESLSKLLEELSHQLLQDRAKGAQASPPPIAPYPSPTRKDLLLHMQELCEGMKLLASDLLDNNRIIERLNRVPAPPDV
# [2] = molecular target: T2, Serine/threonine-protein kinase Nek1 (Homo sapiens) (UniProt Q96PY6); settings: at 0.1 µM
# T2 sequence (whole entry): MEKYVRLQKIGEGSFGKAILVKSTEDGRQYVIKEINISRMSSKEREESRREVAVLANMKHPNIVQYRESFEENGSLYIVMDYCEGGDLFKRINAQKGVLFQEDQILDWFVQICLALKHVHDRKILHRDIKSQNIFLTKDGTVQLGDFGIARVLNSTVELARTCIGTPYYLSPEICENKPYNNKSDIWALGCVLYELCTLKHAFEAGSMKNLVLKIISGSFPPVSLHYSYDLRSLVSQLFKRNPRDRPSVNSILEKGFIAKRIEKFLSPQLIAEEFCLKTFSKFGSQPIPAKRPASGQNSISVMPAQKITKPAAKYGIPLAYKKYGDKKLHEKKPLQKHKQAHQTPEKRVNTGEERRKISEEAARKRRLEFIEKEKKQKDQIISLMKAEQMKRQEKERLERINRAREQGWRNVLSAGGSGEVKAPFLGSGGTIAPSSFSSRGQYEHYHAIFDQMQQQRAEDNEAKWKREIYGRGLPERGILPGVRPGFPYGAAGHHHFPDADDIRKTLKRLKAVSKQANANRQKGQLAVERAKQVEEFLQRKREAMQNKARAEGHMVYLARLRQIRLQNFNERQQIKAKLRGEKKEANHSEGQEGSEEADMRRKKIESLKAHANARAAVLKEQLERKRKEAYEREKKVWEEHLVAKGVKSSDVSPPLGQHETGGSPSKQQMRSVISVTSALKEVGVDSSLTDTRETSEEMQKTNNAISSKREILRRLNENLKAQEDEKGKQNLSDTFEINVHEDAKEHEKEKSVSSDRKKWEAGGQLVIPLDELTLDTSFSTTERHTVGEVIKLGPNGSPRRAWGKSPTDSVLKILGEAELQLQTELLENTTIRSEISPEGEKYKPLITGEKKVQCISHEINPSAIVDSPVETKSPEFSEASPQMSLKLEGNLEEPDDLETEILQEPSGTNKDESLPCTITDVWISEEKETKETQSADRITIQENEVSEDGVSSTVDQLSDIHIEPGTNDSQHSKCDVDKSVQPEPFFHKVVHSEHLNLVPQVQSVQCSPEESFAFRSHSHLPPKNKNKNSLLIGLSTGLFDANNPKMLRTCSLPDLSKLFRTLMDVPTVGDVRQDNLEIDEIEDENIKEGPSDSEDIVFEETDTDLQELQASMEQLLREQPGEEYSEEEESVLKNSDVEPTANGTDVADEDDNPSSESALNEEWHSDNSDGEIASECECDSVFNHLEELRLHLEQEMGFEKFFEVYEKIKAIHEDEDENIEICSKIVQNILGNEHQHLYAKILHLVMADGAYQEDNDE
# [3] = molecular target: T2, Serine/threonine-protein kinase Nek1 (Homo sapiens); settings: at 1 µM
# [4] = molecular target: T3, Serine/threonine-protein kinase Nek2 (Homo sapiens) (UniProt P51955); settings: at 0.1 µM
# T3 sequence (whole entry): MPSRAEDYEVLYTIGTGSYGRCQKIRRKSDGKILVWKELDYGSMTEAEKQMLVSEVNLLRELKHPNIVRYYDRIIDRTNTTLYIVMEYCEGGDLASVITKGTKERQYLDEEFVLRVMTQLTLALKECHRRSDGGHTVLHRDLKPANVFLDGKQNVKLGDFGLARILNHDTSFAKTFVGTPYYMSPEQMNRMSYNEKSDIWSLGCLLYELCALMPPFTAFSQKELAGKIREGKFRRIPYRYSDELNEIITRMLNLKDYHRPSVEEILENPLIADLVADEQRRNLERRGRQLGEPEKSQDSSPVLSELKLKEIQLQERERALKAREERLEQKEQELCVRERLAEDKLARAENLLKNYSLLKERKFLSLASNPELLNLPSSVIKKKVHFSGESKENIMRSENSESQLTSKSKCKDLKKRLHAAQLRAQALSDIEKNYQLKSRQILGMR
# [5] = molecular target: T3, Serine/threonine-protein kinase Nek2 (Homo sapiens); settings: at 1 µM
# [6] = molecular target: Serine/threonine-protein kinase Nek6 (Homo sapiens) (UniProt Q9HC98); settings: at 0.1 µM
# Sequence of Serine/threonine-protein kinase Nek6 (Homo sapiens) (Q9HC98 whole entry): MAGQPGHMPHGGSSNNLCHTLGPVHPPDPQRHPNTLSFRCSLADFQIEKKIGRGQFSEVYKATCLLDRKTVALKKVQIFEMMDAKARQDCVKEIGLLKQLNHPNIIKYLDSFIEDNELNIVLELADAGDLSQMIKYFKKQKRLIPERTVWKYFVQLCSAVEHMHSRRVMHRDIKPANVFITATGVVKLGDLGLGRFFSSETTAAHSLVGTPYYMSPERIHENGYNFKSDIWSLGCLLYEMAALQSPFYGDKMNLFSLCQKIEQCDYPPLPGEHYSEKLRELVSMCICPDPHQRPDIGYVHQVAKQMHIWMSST
# [7] = molecular target: Serine/threonine-protein kinase Nek6 (Homo sapiens) (UniProt Q9HC98); settings: at 1 µM
# [8] = molecular target: Serine/threonine-protein kinase Nek7 (Homo sapiens) (UniProt Q8TDX7); settings: at 0.1 µM
# Sequence of Serine/threonine-protein kinase Nek7 (Homo sapiens) (Q8TDX7 whole entry, looked up): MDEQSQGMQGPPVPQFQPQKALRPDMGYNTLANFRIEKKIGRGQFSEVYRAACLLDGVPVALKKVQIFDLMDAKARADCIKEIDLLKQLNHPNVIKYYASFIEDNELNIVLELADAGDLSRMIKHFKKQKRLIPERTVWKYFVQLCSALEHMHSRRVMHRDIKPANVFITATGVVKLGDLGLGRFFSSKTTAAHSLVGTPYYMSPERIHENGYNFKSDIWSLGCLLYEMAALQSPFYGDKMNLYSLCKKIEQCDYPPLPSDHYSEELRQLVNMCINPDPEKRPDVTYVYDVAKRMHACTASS
# [9] = molecular target: Serine/threonine-protein kinase Nek7 (Homo sapiens) (UniProt Q8TDX7); settings: at 1 µM
# [10] = molecular target: T4, Serine/threonine-protein kinase Nek9 (Homo sapiens) (UniProt Q8TD19); settings: at 0.1 µM
# T4 sequence (whole entry): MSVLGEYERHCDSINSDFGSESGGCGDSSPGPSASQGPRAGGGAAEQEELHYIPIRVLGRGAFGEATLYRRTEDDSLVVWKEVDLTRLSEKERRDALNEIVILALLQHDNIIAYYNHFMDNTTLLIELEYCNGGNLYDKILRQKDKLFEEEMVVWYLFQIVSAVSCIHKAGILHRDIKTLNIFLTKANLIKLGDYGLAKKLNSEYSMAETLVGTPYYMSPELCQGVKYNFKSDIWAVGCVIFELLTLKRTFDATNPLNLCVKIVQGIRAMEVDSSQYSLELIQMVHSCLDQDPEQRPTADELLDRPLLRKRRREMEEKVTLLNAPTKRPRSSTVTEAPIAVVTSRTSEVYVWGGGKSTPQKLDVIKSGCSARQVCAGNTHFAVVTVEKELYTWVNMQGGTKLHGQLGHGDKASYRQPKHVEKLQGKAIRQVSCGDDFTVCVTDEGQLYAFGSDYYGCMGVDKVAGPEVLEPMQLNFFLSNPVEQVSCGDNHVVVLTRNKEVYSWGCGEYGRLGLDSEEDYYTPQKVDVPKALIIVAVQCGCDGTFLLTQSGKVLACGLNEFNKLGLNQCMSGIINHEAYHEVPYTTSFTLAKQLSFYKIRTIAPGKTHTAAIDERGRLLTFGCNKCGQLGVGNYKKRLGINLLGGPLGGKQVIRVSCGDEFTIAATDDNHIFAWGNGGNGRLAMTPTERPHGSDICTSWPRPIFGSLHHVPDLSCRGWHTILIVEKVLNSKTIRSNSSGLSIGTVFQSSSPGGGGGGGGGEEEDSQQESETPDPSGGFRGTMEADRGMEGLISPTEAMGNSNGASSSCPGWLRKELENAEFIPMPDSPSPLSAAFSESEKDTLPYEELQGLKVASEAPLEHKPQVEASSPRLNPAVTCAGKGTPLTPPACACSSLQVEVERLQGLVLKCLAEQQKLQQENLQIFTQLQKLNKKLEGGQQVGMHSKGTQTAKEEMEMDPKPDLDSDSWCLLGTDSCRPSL
# [11] = molecular target: T4, Serine/threonine-protein kinase Nek9 (Homo sapiens); settings: at 1 µM
# [12] = molecular target: Serine/threonine-protein kinase PLK1 (Homo sapiens) (UniProt P53350); settings: at 0.1 µM
# Sequence of Serine/threonine-protein kinase PLK1 (Homo sapiens) (P53350 whole entry): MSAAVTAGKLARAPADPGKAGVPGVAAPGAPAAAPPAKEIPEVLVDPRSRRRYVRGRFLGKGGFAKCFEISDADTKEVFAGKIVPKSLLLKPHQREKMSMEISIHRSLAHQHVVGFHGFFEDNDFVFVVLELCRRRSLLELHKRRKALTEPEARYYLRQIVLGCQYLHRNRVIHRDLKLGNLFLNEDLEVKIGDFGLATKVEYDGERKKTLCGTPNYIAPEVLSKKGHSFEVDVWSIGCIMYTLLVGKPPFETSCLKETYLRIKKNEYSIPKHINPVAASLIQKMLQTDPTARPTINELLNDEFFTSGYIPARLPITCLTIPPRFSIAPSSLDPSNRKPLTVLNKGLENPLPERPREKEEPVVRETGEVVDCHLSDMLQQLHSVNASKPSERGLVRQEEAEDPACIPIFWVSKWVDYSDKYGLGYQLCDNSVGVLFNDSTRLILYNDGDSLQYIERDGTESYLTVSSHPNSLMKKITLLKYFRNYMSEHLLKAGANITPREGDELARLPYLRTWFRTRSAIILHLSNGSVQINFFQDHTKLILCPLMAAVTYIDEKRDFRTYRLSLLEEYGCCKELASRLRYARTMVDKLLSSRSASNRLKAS
# [13] = molecular target: Serine/threonine-protein kinase PLK1 (Homo sapiens) (UniProt P53350); settings: at 1 µM
# [14] = molecular target: T5, Dual specificity protein kinase TTK (Homo sapiens) (UniProt P33981); settings: at 0.1 µM
# T5 sequence (whole entry): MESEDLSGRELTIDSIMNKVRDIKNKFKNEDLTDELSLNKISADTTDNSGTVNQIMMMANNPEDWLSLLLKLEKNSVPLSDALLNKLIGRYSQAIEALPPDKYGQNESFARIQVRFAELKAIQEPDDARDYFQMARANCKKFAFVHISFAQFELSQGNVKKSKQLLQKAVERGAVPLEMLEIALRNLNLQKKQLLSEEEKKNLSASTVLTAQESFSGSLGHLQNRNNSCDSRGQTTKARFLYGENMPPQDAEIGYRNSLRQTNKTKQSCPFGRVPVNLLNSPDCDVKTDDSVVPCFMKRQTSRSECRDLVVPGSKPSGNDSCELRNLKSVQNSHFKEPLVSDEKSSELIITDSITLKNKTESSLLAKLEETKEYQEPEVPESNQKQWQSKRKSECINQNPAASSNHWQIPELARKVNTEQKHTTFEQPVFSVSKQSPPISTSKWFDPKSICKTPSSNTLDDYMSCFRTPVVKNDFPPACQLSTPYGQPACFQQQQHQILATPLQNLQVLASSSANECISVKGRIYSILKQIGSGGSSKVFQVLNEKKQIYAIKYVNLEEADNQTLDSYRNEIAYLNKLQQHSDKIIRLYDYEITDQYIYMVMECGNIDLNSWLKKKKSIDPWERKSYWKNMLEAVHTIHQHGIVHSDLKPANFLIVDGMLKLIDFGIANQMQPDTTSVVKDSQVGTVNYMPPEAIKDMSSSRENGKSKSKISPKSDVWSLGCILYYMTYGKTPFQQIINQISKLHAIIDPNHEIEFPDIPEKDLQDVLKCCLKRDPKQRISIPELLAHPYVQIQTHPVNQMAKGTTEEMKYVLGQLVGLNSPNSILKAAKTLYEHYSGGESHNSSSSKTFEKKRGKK
# [15] = test system: T6, Receptor-type tyrosine-protein kinase FLT3 (Homo sapiens), P36888 [D835Y]; settings: at 1 µM
# T6 sequence (whole entry): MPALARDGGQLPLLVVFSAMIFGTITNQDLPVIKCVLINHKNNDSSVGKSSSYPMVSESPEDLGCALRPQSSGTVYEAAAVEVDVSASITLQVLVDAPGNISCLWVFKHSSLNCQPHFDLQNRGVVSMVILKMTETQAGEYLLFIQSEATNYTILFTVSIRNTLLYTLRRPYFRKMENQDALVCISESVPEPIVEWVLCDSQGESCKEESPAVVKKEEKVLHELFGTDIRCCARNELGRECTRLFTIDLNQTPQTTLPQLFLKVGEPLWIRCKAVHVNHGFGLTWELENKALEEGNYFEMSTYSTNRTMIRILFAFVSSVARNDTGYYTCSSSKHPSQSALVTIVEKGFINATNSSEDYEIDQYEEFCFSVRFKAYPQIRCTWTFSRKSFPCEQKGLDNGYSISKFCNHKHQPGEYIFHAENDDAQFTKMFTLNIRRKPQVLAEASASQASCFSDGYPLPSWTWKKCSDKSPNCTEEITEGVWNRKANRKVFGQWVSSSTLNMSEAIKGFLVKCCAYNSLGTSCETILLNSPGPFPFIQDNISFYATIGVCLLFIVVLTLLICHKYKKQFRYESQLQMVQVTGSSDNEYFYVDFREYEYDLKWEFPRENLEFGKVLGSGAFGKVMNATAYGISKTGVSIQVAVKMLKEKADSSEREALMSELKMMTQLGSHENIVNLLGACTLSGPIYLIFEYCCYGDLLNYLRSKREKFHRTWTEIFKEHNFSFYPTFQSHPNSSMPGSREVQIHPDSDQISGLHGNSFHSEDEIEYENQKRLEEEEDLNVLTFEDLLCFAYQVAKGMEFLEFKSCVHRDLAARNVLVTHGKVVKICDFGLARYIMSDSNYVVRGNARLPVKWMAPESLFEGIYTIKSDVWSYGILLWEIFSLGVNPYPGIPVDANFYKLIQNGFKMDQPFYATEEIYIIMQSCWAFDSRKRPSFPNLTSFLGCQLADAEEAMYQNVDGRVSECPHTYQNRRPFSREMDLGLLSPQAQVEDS
# [16] = molecular target: Vascular endothelial growth factor receptor 3 (Homo sapiens) (UniProt P35916); settings: at 0.1 µM
# Sequence of Vascular endothelial growth factor receptor 3 (Homo sapiens) (P35916 whole entry): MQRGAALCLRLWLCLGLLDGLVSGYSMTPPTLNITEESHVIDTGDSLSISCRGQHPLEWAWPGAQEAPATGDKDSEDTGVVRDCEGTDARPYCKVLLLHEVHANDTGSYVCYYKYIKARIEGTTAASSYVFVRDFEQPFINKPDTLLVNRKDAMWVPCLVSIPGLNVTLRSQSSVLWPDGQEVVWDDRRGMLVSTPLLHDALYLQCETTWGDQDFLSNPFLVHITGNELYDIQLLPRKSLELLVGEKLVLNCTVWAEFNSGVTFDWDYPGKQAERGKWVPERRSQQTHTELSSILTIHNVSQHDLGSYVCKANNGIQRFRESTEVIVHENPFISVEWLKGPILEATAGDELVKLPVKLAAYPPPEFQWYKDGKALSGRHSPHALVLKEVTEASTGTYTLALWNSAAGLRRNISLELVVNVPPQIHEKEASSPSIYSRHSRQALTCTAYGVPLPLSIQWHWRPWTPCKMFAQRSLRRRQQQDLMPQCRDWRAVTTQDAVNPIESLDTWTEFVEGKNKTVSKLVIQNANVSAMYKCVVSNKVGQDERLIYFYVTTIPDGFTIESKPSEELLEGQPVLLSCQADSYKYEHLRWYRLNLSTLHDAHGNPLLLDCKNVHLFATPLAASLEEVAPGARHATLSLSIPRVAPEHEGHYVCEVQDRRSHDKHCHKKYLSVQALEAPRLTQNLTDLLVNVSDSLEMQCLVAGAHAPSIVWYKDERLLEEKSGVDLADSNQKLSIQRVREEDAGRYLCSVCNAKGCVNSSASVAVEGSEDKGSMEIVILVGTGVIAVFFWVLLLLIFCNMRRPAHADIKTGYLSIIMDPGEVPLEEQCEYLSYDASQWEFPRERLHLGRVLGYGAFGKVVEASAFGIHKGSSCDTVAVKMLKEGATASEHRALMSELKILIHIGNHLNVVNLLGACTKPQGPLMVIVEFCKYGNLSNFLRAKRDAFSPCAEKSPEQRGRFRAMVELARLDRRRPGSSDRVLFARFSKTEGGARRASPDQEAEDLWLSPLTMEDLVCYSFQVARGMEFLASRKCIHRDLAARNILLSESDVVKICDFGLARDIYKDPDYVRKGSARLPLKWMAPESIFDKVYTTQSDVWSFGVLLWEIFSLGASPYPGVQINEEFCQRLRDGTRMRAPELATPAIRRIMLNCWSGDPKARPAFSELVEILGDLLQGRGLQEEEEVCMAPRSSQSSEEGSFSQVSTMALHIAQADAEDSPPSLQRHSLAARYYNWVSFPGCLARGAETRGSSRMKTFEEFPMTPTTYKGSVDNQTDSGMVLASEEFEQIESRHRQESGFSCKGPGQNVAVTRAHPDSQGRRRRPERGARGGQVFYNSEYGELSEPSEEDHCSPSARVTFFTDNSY
# [17] = molecular target: Vascular endothelial growth factor receptor 3 (Homo sapiens) (UniProt P35916); settings: at 1 µM
# [18] = molecular target: Macrophage colony-stimulating factor 1 receptor (Homo sapiens) (UniProt P07333); settings: at 0.1 µM
# Sequence of Macrophage colony-stimulating factor 1 receptor (Homo sapiens) (P07333 whole entry): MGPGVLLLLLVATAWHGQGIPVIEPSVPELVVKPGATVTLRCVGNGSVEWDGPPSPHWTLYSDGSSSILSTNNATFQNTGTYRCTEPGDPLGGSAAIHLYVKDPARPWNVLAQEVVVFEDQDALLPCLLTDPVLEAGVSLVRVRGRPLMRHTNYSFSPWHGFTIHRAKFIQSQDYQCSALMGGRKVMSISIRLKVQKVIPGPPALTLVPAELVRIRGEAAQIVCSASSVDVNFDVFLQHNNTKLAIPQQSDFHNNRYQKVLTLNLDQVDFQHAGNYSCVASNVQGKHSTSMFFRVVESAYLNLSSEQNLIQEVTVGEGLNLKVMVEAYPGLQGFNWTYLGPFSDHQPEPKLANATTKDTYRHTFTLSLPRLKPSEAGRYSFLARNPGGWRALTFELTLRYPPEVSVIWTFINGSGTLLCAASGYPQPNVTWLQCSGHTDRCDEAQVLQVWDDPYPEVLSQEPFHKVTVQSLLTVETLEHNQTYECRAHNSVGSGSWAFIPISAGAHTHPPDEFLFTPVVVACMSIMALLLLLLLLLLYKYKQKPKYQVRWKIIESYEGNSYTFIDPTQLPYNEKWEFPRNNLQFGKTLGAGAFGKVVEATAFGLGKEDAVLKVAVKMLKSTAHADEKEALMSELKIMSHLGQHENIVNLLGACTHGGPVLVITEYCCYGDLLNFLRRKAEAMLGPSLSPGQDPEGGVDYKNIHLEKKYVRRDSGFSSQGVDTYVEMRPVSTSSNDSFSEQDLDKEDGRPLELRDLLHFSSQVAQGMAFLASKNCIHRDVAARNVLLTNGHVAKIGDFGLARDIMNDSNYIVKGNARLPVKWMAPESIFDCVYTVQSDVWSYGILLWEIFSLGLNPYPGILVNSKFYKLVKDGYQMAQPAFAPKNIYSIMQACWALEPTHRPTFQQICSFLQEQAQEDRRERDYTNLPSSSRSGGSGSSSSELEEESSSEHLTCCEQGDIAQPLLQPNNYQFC
# [19] = molecular target: Macrophage colony-stimulating factor 1 receptor (Homo sapiens) (UniProt P07333); settings: at 1 µM
# [20] = molecular target: Tyrosine-protein kinase Fyn (Homo sapiens) (UniProt P06241); settings: at 0.1 µM
# Sequence of Tyrosine-protein kinase Fyn (Homo sapiens) (P06241 2-537 limits assumed): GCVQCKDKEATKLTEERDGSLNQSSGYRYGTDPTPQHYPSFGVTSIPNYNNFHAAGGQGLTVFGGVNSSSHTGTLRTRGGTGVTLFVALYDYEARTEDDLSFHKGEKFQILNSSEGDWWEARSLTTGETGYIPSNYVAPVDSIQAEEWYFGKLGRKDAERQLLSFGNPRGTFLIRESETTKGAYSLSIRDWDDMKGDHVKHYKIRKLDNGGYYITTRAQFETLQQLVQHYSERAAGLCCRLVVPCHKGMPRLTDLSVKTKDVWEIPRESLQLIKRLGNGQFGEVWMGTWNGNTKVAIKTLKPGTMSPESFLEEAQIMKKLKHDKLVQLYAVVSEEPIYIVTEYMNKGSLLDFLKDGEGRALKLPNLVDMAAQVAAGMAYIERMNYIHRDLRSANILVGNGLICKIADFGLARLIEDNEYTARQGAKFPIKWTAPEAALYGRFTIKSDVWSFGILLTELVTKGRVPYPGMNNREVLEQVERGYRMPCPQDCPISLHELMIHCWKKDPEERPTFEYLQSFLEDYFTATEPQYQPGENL
compound,measurement,setting,value
Nc1ncc(-c2cccc(S(N)(=O)=O)c2)c2scc(-c3ccc(F)c(Cl)c3)c12,inhibition,[1],6.28%
same,inhibition,[2],1.83%
same,inhibition,[3],3.98%
same,inhibition,[4],4.7%
same,inhibition,[5],4.74%
same,inhibition,[6],2.28%
same,inhibition,[7],3.81%
same,inhibition,[8],3.41%
same,inhibition,[9],-0.15%
same,inhibition,[10],5.04%
same,inhibition,[11],-0.67%
same,inhibition,[12],4.55%
same,inhibition,[13],2.5%
same,inhibition,[14],5.8%
same,inhibition,[15],-1.46%
same,inhibition,[16],5.73%
same,inhibition,[17],12.6%
same,inhibition,[18],6.9%
same,inhibition,[19],43.7%
same,inhibition,[20],7.81%

# — ChEMBL document CHEMBL1961873, “Compounds: GSK PKIS; Assays: Nanosyn kinase panel” (2012)
